Among the data in PubChem BioAssay (EPA / NIEHS) are outcome and AC50 values, retold here.

A short description of experiment [1]: CCTE_Mundy_HCI_Cortical_NOG_BPCount: CCTE's Neurite Outgrowth Assay in rat cortical cells for Branch Point Count, Mundy Lab (AID 2284237).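 For AC50: branch points counted about two days after chemical exposure.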 Summed up: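 Measured 50.33 h after dosing, this morphology endpoint uses rat primary cortical cultures labelled for betaIII-tubulin. Branch points are quantified by high-content imaging, with DMSO as negative control and baseline.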

Experiment [2] is described as follows: CCTE_Mundy_HCI_hNP1_Casp3_7: CCTE's Caspase-Glo 3/7 Assay in human neuroprogenitor cells for Apoptosis, Mundy Lab (AID 2284240). In a few lines:
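Neuroepithelial-lineage stem cells from WA09 embryonic cells were treated with chemicals after 40–44 h of culture. Twenty-four hours later, caspase-3/7 activation was detected luminescently after a 30 min room-temperature reagent step, with DMSO as baseline.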

A short description of experiment [3]: UKN4_HCS_LUHMES_cell_viability: Viability Assessment in the University of Konstanz (UKN) Leist Lab Neurite Outgrowth Assay in human LUHMES cells (UKN4) (AID 2284232). In a few lines: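 Viability was read by high-content imaging of calcein-AM/H-33342-stained cells after 24 h toxicant exposure, staining included. Cells: human LUHMES on day 2 of dopaminergic differentiation, dosed shortly after attachment; DMSO baseline, bidirectional curve fitting.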

A short description of experiment [4]: UKN2_HCS_IMR90_cell_viability: Viability Assessment in the University of Konstanz (UKN) Leist Lab Neural Crest Cell Migration Assay in human induced IMR90 Pluripotent Stem Cells (UKN2) (AID 2284233).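 Note: viability of neural crest cells differentiated from IMR90 iPSC measured by calcein-AM fluorescence imaging; cells exposed to compound for 24 h after a 24 h migration phase.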 In a few lines:
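cMINC format, iPSC-derived neural crest (IMR90); 24 h migration (EGF/FGF, N2-S), then 24 h toxicant. Calcein-AM/H-33342 stain 30 min; fluorescence intensity by HCS; DMSO-normalised, bidirectional fitting.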

A short description of experiment [5]: CCTE_Mundy_HCI_Cortical_NOG_NeuronCount: CCTE's Neurite Outgrowth Assay in rat cortical cells for Neuron Count, Mundy Lab (AID 2284236; active = hit-call score of the fitted dose curve at least 0.9, where 1 is the maximum;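 note: neurons counted by imaging betaIII-tubulin and Hoechst stained cortical cells; cells exposed to compound for about 48 hours before fixation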). In a few lines: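 Read-out: neuron number by high-content imaging of betaIII-tubulin (Alexa Fluor-488) and Hoechst-labelled rat primary cortical cells.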
The nature of experiment [6]: CCTE_Mundy_HCI_hNP1_CellTiter: CCTE's Cell Titer-Glo 2 Assay in human neuroprogenitor cells for Viability, Mundy Lab (AID 2284241; active = hit-call score of the fitted dose curve at least 0.9, where 1 is the maximum;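 for AC50: a hit is a drop in ATP luminescence versus DMSO meaning reduced viability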). In a few lines: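 Measures ATP content in human neural progenitors derived from WA09 embryonic cells. Read-out at 26.5 hours after dosing, with DMSO serving as the negative control and baseline.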
In general terms: ATP-based viability assays read luminescence as a measure of living cells.

Experiment [7] in a line: CCTE_Mundy_HCI_Cortical_Synap_Neur_Matur_NeuronCount: CCTE's Synaptogenesis and Neurite Maturation Assay in rat cortical cells for Neuron Count, Mundy Lab (AID 2284242; active = hit-call score of the fitted dose curve at least 0.9, where 1 is the maximum;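 for AC50: hits reduce neuron count versus DMSO baseline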). Summed up:
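Neuron counts come from automated high-content imaging of Hoechst nuclei and MAP2/synaptophysin immunostaining at DIV 12, with loss of signal judged against DMSO. Cultures of rat cortical cells had glial growth arrested by AraC at DIV 5; chemical exposure began DIV 7.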

Experiment [8] is described as follows: TAMU_HCS_1.5hr_SingleDonor1434_Cytotoxicity: Cytotoxicity Assessment using High-content Screening (HCS) Fluorescent Imaging for the Texas A&M University (TAMU) 1.5-hr Human Induced Pluripotent Stem Cell (iPSC)-derived Cardiotoxicity Assay (AID 2284234; active = hit-call score of the fitted dose curve at least 0.9, where 1 is the maximum). In a few lines:
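Nuclear counts from Hoechst 33342 imaging define cytotoxicity here, with EC10 (10% cell-count loss relative to DMSO) as point of departure. iPSC cardiomyocytes received 0.2-100 uM test chemical in 0.5% DMSO for 1.5 h at 37 C.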

Experiment [9] is described as follows: TAMU_PeakParms_SingleDonor1434_QT: Texas A&M University (TAMU) 1.5-hr Human Induced Pluripotent Stem Cell (iPSC)-derived Cardiomyocytes Calcium (Ca+2) Flux Assay for Cardiotoxicity: QT (decay-rise ratio) (AID 2284235; active = hit-call score of the fitted dose curve at least 0.9, where 1 is the maximum). In a few lines:
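Decay/rise ratio of calcium-flux fluorescence scored after 90 min exposure (37C) of donor 1434 iPSC cardiomyocytes to 0.2–100 uM (0.5% DMSO). Beat-cessation and severe-notch points removed; POD is EC05, a 5% rise over DMSO.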

Read-out in experiment [10]: Interleukin 6 (IL6), IL6 (gene 3569)
Briefly: BSK_BT_xIL6: BioMAP Diversity Plus: BT Assay for Interleukin 6 (IL6) Biomarker Activity (AID 2284228). The following applies: primary human B cells with PBMC. In a few lines: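 Secreted IL-6 in the primary human B cell plus PBMC system, measured by Luminex at 24 h post-chemical, DMSO as baseline. Alamar Blue viability: 75,000 cells/well, chemical 1 h before SEB/TSST-1 (20 ng/mL each), 90 h, then 6 h dye.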

Read-out in experiment [11]: Interleukin 17A (IL17A), IL17A (gene 3605)
Briefly: BSK_BT_xIL17A: BioMAP Diversity Plus: BT Assay for Interleukin 17A (IL17A) Biomarker Activity (AID 2284229). The note with it: primary human B cells with PBMC. In a few lines:
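Luminex xMAP quantification of secreted IL-17A after 24 h chemical exposure of a primary human B cell/PBMC co-culture. Signal increases fitted relative to DMSO negative control.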

Read-out in experiment [12]: Tumor necrosis factor (Homo sapiens) (UniProt P01375)
The experiment can be described thus: BSK_BT_xTNFa: BioMAP Diversity Plus: BT Assay for Tumor necrosis factor alpha (TNF-alpha) Biomarker Activity (AID 2284230). The following applies: primary human B cells with PBMC. Summed up:
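Endpoint derived in the positive direction versus DMSO vehicle. Cells: B cells together with PBMC, exposed 24 h before TNF-alpha in the medium was read on the Luminex xMAP platform.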

Read-out in experiment [13]: Vascular cell adhesion molecule 1 (VCAM1), VCAM1 (gene 7412)
The experiment can be described thus: BSK_MyoF_VCAM1: BioMAP Diversity Plus: MyoF Assay for Vascular cell adhesion molecule 1 (VCAM1) Biomarker Activity (AID 2284231). The following applies: primary human lung fibroblasts. Summed up:
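ELISA readout of VCAM-1 on human lung fibroblast cultures 24 hours after dosing, analyzed for signal gain relative to DMSO. Overt cytotoxicity was checked by sulforhodamine B total-protein staining in parallel cultures.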

Read-out in experiment [14]: Collagen I, COL1A1 (gene 1277)
Briefly: BSK_MyoF_CollagenI: BioMAP Diversity Plus: MyoF Assay for Collagen I Biomarker Activity (AID 2284238). The note with it: primary human lung fibroblasts. In a few lines: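 Collagen I levels measured by ELISA on human lung fibroblast cultures 24 h post-dosing, with curve fitting in the positive direction relative to DMSO; SRB staining of parallel wells marked cytotoxicity.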

Read-out in experiment [15]: Collagen III, COL3A1 (gene 1281)
The experiment can be described thus: BSK_MyoF_CollagenIII: BioMAP Diversity Plus: MyoF Assay for Collagen III Biomarker Activity (AID 2284239). The following applies: primary human lung fibroblasts. Summed up:
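Collagen III biomarker quantified by ELISA in human lung fibroblast cultures 24 h after dosing. Activity fitted in the positive direction against DMSO as baseline.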

Read-out in experiment [16]: Interleukin 17F (IL17F), IL17F (gene 112744)
Briefly: BSK_BT_xIL17F: BioMAP Diversity Plus: BT Assay for Interleukin 17F (IL17F) Biomarker Activity (AID 2284243). The note with it: primary human B cells with PBMC. In a few lines: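 Human B cells co-cultured with PBMC; secreted IL-17F quantified by LumineX xMAP 24 hours after chemical dosing. Activity fitted in the positive direction against DMSO negative control as baseline.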

Read-out in experiment [17]: Actin alpha 1 (ACTA1), ACTA1 (gene 58)
Briefly: BSK_MyoF_ACTA1: BioMAP Diversity Plus: MyoF Assay for Actin alpha 1 (ACTA1) Biomarker Activity (AID 2284244). The following applies: primary human lung fibroblasts. In a few lines:
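alpha-SMA levels read by ELISA against DMSO baseline, 24 h post-dose, in primary human lung fibroblasts. Parallel cultures stained with 0.1% SRB after 10% TCA fixation (560 nm) to flag overt cytotoxicity.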

Read-out in experiment [18]: Interleukin 2 (IL2), IL2 (gene 3558)
Briefly: BSK_BT_xIL2: BioMAP Diversity Plus: BT Assay for Interleukin 2 (IL2) Biomarker Activity (AID 2284245). The note with it: primary human B cells with PBMC. Summed up:
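Secreted IL-2 was read by Luminex xMAP from B cells co-cultured with PBMC (human primary) 24 h post-dosing; activity was analysed as gain of signal relative to DMSO vehicle.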

Read-out in experiment [19]: Basic fibroblast growth factor (bFGF), FGF2 (gene 2247)
The experiment can be described thus: BSK_MyoF_bFGF: BioMAP Diversity Plus: MyoF Assay for Basic fibroblast growth factor (bFGF) Biomarker Activity (AID 2284246). The note with it: primary human lung fibroblasts. In a few lines: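 bFGF was measured by ELISA in primary human lung fibroblasts 24 h after chemical addition. Signal was analysed as positive-direction change relative to DMSO baseline.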

Read-out in experiment [20]: Collagen IV, COL4A1 (gene 1282)
Briefly: BSK_MyoF_CollagenIV: BioMAP Diversity Plus: MyoF Assay for Collagen IV Biomarker Activity (AID 2284247). The following applies: primary human lung fibroblasts. Summed up: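 Collagen IV quantified by ELISA in human lung fibroblast cultures 24 h after chemical treatment, with DMSO as baseline. Parallel SRB staining (0.1% SRB after TCA fixation, 560 nm) flags overt cytotoxicity.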

The structures appear in SMILES notation. “And” between values parts separate entries of the source, which are not always exact repeats. Equal values may be shown once. Records with an inconclusive call do not appear. Some structures have more than one record in an assay (separate samples or runs), and their calls can disagree. The source made the active and inactive calls. Rule for the calls, unless noted: active = hit-call score of the fitted dose curve at least 0.9, where 1 is the maximum; inactive = score below 0.9.

Sequence of Tumor necrosis factor (Homo sapiens) (P01375 whole entry, looked up): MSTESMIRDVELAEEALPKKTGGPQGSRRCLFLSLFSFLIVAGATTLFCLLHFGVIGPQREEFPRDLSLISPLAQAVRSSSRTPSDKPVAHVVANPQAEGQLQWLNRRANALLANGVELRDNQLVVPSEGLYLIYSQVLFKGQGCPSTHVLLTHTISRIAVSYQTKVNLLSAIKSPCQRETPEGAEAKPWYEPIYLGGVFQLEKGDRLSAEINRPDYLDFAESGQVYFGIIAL

Regarding `C[N+]1(C)CCCCC1`, the result in experiment [1] and in experiment [2] was inactive.
With `CC[C@H](C)[C@H]1O[C@]2(C=C[C@@H]1C)C[C@@H]1C[C@@H](C/C=C(\C)[C@@H](O[C@H]3C[C@H](OC)[C@@H](O[C@H]4C[C@H](OC)[C@@H](NC)[C@H](C)O4)[C@H](C)O3)[C@@H](C)/C=C/C=C3\CO[C@@H]4[C@H](O)C(C)=C[C@@H](C(=O)O1)[C@]34O)O2`, the AC50 (usually the midpoint of the concentration-response curve, whichever way the signal moves) is 1.76 µM (active) in experiment [3]; 3.1 µM (active) and 3.81 µM (active) in experiment [4]; 1.23 µM (active) and 1.7 µM (active) in [5]; 883 nM (active) and 1.53 µM (active) in experiment [1]; 14.3 µM (active) and 3.62 µM (active) in [2]; 1.3 µM (active) in [6]. In [7], the AC50 is 672 nM (active) and 1.14 µM (active).
`CCOC(=O)CC(SP(=O)(OC)OC)C(=O)OCC` (centres undefined): the outcome in [3], in experiment [4], in experiment [1], in experiment [2] and in [6] was inactive.
Turning to `C=C(C)[C@H]1Cc2c(ccc3c2O[C@@H]2COc4cc(OC)c(OC)cc4[C@@H]2C3=O)O1`, the concentration at half-maximal activity (AC50) in experiment [8] is 0.01 µM (active); in [5] it was 135 nM (active); in experiment [1], 17.5 nM (active); in [6] it was 0.159 µM (active). Besides, the outcome in experiment [9] was inactive.
With `CSC1=N[C@@](C)(c2ccccc2)C(=O)N1Nc1ccccc1`, the molecule was called inactive in experiment [5], in experiment [1], in experiment [2] and in experiment [6].
As to `CCOP(=O)(SC(C)CC)N1CCSC1=O` (centres undefined), the call in experiment [1], in experiment [2] and in experiment [6] was inactive.
With `CC1=NNC(=O)N(/N=C/c2cccnc2)C1`, the molecule was classed as inactive in [5], in [1] and in [2].
As to `CCOP(=O)(OCC)Oc1cc(C)nc(C(C)C)n1`, the molecule was called inactive in experiment [4], in experiment [5], in experiment [1], in experiment [2] and in experiment [6].
With `CCOP(=S)(OCC)Oc1cc(C)nc(C(C)C)n1`, the AC50 in experiment [1] was 110 nM (active). In addition, the call in experiment [2] and in experiment [7] was inactive.
Consider `CCCCSP(=O)(SCCCC)SCCCC`, for which, in [4], the molecule was classed as inactive. For the same molecule, the AC50 in experiment [5] was 86.4 µM (active) and 68.4 µM (active); in experiment [1], 84.4 µM (active) and 76 µM (active); in experiment [2] it was 35.8 µM (active) and 32.8 µM (active); in experiment [6] it was 66.9 µM (active); in [7], 86 µM (active) and 24.4 µM (active).
Regarding `CCCSP(=O)(OCC)SCCC`, the call in experiment [4], in experiment [5], in [1], in experiment [2], in experiment [6] and in [7] was inactive. Moreover, the AC50 in experiment [7] is 3.79 µM (active).
Regarding `S=C1NCCN1`, the molecule was called inactive in experiment [1], in [2], in experiment [6] and in [7].
With `COP(=O)(NC(C)=O)SC` (centres undefined), the result in experiment [1], in [2], in experiment [6] and in [7] was inactive.
In the case of `O=[N+]([O-])c1cc(C(F)(F)F)c(Cl)c([N+](=O)[O-])c1Nc1ncc(C(F)(F)F)cc1Cl`, the AC50 was 3.72 µM (active) in experiment [10]; 0.73 µM (active) in experiment [11]; 3.97 µM (active) in experiment [12]; 2.53 µM (active) in experiment [13]; 1.48 µM (active) in experiment [4]; 1940 nM (active) in experiment [5]. The AC50 in experiment [1] is 740 nM (active); in experiment [14] it was 2.52 µM (active); in experiment [15], 2.72 µM (active); in experiment [2], 2.95 µM (active); in experiment [6], 2.4 µM (active); in experiment [7] it was 0.717 µM (active). Also, the AC50 was 1.35 µM (active) in experiment [16]; 2.27 µM (active) in [17]; 3.34 µM (active) in experiment [18]; 3.75 µM (active) in experiment [19]; 2.27 µM (active) in experiment [20].
Regarding `CCOP(=S)(OCC)Oc1ccc([N+](=O)[O-])cc1`, the call in [8], in experiment [9], in experiment [2] and in [7] was inactive. Further, the AC50 in experiment [1] was 24700 nM (active).
Regarding `COP(=O)(OC)C(O)C(Cl)(Cl)Cl` (centres undefined), the molecule was called inactive in experiment [1] and in experiment [6]. Also, the AC50 in experiment [2] is 15.5 µM (active); in experiment [7] it was 50 µM (active).
